The text below walks through data of PubChem BioAssay.

Several values for one entry are separate records, joined by “and”; a condition that tells them apart may be missing. Identical values can stand only once. For part of these data: Entries with a potency or affinity are not part of this list. Activity calls are given as the source filed them. Unless noted, the rule behind the calls is not given here.

A short description of experiment [1]: polyglutamine-triggered caspase-3 activation inhibitors, cell-based (AID 1583). Conditions: polyglutamine-induced caspase-3 activation, cell assay; stronger effect = higher value;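 tested at 10 µM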.
Experiment [2] is described as follows: suppressors of polyQ aggregation in yeast, 75Q-TubU reporter (AID 1593). To be noted: Yeast 75Q polyglutamine aggregation reporter.
Experiment [3] in a line: rescue of polyQ-huntingtin neuronal dysfunction in worms, whole organism, C. elegans mechanosensory neurons, N-terminal huntingtin (AID 1599). Conditions: touch response, stronger effect = higher value.
The nature of experiment [4]: inhibitors of mitochondrial cytochrome c release, biochemical, purified mitochondria (AID 1603).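 Note: mouse liver mitochondria challenged with calcium chloride; signal normalized to the plate average as 100%.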 Conditions: stronger effect = lower value.
Experiment [5] in a line: inhibitors of polyQ protein aggregation (AID 1604). To be noted: polyglutamine-induced protein aggregation inhibition assay; stronger effect = higher value; tested at 2.5 µM.
Experiment [6] in a line: enhancers of glutamate uptake in motor neurons, MN-1 cell line (AID 1612).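 Note: tested at 1 µM final; 0% = mean of DMSO vehicle wells on each plate; positive means more glutamate uptake than control and negative means less.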 To be noted: MN-1 motor neuron cells, stronger effect = higher value.
Experiment [7] can be described thus: reducers of polyQ inclusions in PC12 cells, cell-based, NGF-treated PC12, GFPQ80 (AID 1614).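 Note: lower means fewer inclusions and 0 means no inclusions at all.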 Conditions: PC12 NGF-treated GFP-polyQ80 inclusion reduction.
Experiment [8] is described as follows: suppressors of polyglutamine aggregation in yeast, 75Q-TubH (AID 1616). Conditions: S. cerevisiae 75Q-TubH polyglutamine aggregation suppression; stronger effect = higher value.
Experiment [9] is described as follows: circadian clock period modulators, cell-based, LOPAC library, luminescence reporter (AID 2774).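 Note: values are relative to mean of DMSO wells on each plate.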 Conditions: circadian reporter cells, at 7 µM, actives lie on both sides.
In experiment [10] the test system is Hepatitis C virus NS3 helicase. Kind of experiment: HCV NS3 helicase inhibitors, primary screen, biochemical, fluorescence polarization, LOPAC1280 library (AID 687035; in the data active = inhibition above about 37%). To be noted: Purified HCV NS3 helicase, Cy5-dT15 ssDNA binding fluorescence polarization; stronger effect = higher value; concentration not given here.
Experiment [11] deals with 6-phosphogluconate dehydrogenase, decarboxylating (Homo sapiens) (UniProt P52209). Kind of experiment: 6PGD enzyme inhibitors, primary screen, biochemical, human, recombinant enzyme, NADPH absorbance (AID 1159550;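 active = at least 20% inhibition of 6-phosphogluconate dehydrogenase activity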). Conditions: recombinant 6PGD, NADPH absorbance 341 nm; at 10 µM; stronger effect = higher value.
The nature of experiment [12]: differential killing of epithelial or mesenchymal cells, primary screen, imaging, PC-3E GFP, TEM4-18 mCherry, co-culture (AID 1345086;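 active = compounds killing one labelled cell type while sparing the other, by normalised counts and ratio limits, not self-fluorescent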;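 for all read-outs here: cells exposed to compound for 72 h before imaging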;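 for red/green cell ratio (normalised): normalised mesenchymal count divided by normalised epithelial count so high means epithelial killing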). To be noted: imaging cell counts, at 1 µM; for red/green cell ratio (normalised): actives lie on both sides, counts scaled to control wells, 1 = unselective.
The nature of experiment [13]: sensitizers of A549 cells to miR-34 induction, primary screen, imaging, A549 dox-inducible miR-34, nuclei and caspase counts (AID 1347080;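 active = compounds whose cell count with miR-34 switched on is under 0.7 times the count with it off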). To be noted: A549 miR-34 inducible, Hoechst nuclei count, 48 h.
Experiment [14] in a line: phospholipid biosynthesis inhibitors in animal cells, primary screen, cell-based, LOPAC library, screen 4 (AID 1347384). Conditions: phospholipid biosynthesis inhibition screen, at 10 µM.
The nature of experiment [15]: viability rescue of complex I mutant cybrids, primary screen, cell-based, galactose medium, ATP luminescence (AID 1645843;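 active = z-score of at least 1.8 in each of two replicates, scored against plate mean and spread of sample wells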;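 note: positive z means more ATP and so rescue of galactose-driven cybrid death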). Conditions: complex I mutant cybrid cells, 72 h, stronger effect = higher value.
Experiment [16] can be described thus: liver-stage malaria parasite growth inhibition, primary screen, cell-based, HepG2, luciferase luminescence, HepG2 viability (AID 624349; in the data active = parasite load remaining mostly below about 12%, no sharp cut-off; inactive = mostly above about 10%;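 note: 100% = mean of DMSO negative control wells on the same plate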). Conditions: P. berghei liver stage in HepG2, luciferase luminescence, concentration not given here; parasite load remaining: stronger effect = lower value; viability: measured here: HepG2 viability without parasites.
Experiment [17] can be described thus: survival rescue of mitochondrial mutant cells in low glucose, primary screen, MELAS cybrids, Rieske KO mouse fibroblasts, CellTiter-Glo (AID 1508586;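 active = mean z-score across replicates of 1.96 or higher in either the MELAS or the Rieske mutant cell line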;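 note: z relative to plate mean and SD of compound and empty wells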). Background: In ATP-based viability assays light output follows the ATP content of the culture.
Experiment [18] addresses Mitogen-activated protein kinase 7 (Homo sapiens) (UniProt Q13164). In words: ERK5 transactivation activators in reporter cells, primary screen, cell-based, HTS (AID 1508626;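 active = luciferase signal above three times the same-plate solvent-only control wells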;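 note: luciferase driven by Gal4-ERK5 fusion binding five Gal4 sites before minimal TATA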). Conditions: HeLa Gal4-ERK5 transactivation, 18 h, at 5 µM, stronger effect = higher value.
The nature of experiment [19]: hESC survival regulators, cell-based (AID 493140).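 Note: cells exposed to compounds for four days before counting.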 To be noted: human embryonic stem cell survival screen; stronger effect = higher value.
The mark [20] stands for this setting: measured here: epithelial PC-3E GFP cell survival.
Where [21] appears, read: measured here: mesenchymal TEM4-18 mCherry cell survival.
The mark [22] stands for this setting: stronger effect = lower value, cell number ratio, induced over uninduced.
[23] abbreviates: measured here: relative caspase fold change +Dox/-Dox.
Where [24] appears, read: measured here: total cells with miR-34 induction, stronger effect = lower value.
Where [25] appears, read: measured here: total cells without miR-34 induction.

Chain of 6-phosphogluconate dehydrogenase, decarboxylating (Homo sapiens) (P52209 whole entry, looked up): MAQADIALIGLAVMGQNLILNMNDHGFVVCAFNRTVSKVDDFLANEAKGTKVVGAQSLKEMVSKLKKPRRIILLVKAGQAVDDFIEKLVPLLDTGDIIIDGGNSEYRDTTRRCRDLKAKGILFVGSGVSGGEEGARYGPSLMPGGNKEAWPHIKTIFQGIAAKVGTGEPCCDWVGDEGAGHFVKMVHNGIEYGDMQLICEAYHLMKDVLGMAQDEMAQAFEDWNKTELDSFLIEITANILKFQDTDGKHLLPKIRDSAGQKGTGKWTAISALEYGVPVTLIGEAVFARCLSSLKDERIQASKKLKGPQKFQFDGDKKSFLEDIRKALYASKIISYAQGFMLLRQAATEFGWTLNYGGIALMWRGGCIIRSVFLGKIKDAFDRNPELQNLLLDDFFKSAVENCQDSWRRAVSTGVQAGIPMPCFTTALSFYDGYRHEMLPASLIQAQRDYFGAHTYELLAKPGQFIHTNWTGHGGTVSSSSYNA
Chain of Mitogen-activated protein kinase 7 (Homo sapiens) (Q13164 whole entry, looked up, the tested form may be a part): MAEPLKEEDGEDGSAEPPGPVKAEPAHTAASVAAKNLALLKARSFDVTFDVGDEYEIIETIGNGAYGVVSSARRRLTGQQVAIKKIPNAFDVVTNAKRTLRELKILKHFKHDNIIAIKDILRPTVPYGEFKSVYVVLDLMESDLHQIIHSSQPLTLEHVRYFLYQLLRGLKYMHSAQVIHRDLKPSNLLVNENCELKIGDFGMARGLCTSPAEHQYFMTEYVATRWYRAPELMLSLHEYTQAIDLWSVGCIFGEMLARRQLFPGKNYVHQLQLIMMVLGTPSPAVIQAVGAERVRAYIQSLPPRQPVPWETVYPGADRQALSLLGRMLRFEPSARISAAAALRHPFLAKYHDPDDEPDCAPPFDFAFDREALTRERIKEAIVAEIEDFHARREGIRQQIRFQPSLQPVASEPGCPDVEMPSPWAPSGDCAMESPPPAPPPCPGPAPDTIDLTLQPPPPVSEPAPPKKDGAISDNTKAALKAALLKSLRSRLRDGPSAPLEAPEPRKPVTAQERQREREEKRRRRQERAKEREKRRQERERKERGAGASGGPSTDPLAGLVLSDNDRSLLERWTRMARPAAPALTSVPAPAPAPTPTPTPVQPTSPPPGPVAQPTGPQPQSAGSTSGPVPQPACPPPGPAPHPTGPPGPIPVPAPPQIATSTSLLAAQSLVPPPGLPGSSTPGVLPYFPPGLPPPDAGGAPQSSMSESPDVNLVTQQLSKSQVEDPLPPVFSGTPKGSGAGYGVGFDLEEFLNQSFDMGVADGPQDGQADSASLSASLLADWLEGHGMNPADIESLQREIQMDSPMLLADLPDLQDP

Consider `NC(N)=NC(N)=Nc1ccccc1`, for which the inhibition (in general, the drop in the measured response relative to a control, in per cent) in experiment [1] is 53.4% and -16.9%; in experiment [10], -3% (inactive); in [11] it was -4.29% (inactive). Further, the score in experiment [2] was 1.25 and 0.9. Further, in [3], the rescue above control was -3.01 and 7.54. Also, the cytochrome c release ratio in experiment [4] was 0.86 and 1.03. Besides, the inhibition of aggregation in [5] is 72.2% and 69.7%. The glutamate uptake change in experiment [6] was -1.79% and -11.1%. The molecule further gave an inclusion score in experiment [7] of 2. The aggregation suppression score in experiment [8] is 1.39 and 0.87. In [9], the period change is 0.065 h (inactive). Moreover, the red/green cell ratio (normalised) in experiment [12] was 0.97 (inactive). The figures for the normalised cell number in experiment [12] (setting [20]) and in experiment [12] (setting [21]) were 1.24 and 1.2, respectively. In addition, the fold change in [13] (setting [22]) is 1 (inactive) and 0.938 (inactive); in experiment [13] (setting [23]), 1.38 and 0.627. For the same molecule, the cell count was 9810 and 9310 in experiment [13] (setting [24]); 9810 and 9920 in [13] (setting [25]). The outcome in experiment [14] was inactive. Further, the z-score in experiment [15] is 0.085 (inactive) and -0.065 (inactive).
Take `O=c1c(O)c(-c2ccc(O)cc2O)oc2cc(O)cc(O)c12`: the results for the inhibition in experiment [1], in [10] and in [11] were -17.6%, -4% (inactive) and -23.3% (inactive), respectively. In [2], this molecule gave a score of 1.66. In experiment [3], this molecule displayed a rescue above control of -6.82. Also, the cytochrome c release ratio in [4] was found to be 0.57. In experiment [5], this molecule gave an inhibition of aggregation of 49%. The glutamate uptake change in [6] was -11.3%. In experiment [7], this molecule gave an inclusion score of 2. In experiment [8], this molecule yielded an aggregation suppression score of 0.872. Moreover, the period change in experiment [9] was 0.015 h (inactive). The parasite load remaining in experiment [16] is 81.2% (inactive). In [16], the viability (usually a read-out of living cells in per cent, often relative to untreated cells) was determined as 66.9%. Also, the red/green cell ratio (normalised) in [12] is 0.97 (inactive). The normalised cell number in [12] (setting [20]) is 1.01; in experiment [12] (setting [21]), 0.98. Also, the fold change was 1.04 (inactive) and 0.943 (inactive) in experiment [13] (setting [22]); 0.926 and 0.734 in [13] (setting [23]). Moreover, the cell count in experiment [13] (setting [24]) was 11400 and 9750; in [13] (setting [25]), 11000 and 10300. For the same molecule, the call in experiment [14] was inactive. Further, the z-score is -0.297 (inactive) in experiment [17] (MELAS cybrid survival, CellTiter-Glo 48 h, stronger effect = higher value); 0.729 in experiment [17] (Rieske KO mouse fibroblast survival, CellTiter-Glo 72 h); 0.495 (inactive) in [15]. In experiment [18], the luciferase signal was 32 AU (inactive).
`O=C1C[C@@H](c2ccc(O)cc2)Oc2cc(O)cc(O)c21`: the inhibition in experiment [1] is 11.6%; in experiment [11], -3.37% (inactive). In experiment [2], this molecule yielded a score of 1.28. This molecule also returned a rescue above control in [3] of -15.8. In addition, the cytochrome c release ratio in [4] is 1.08. This molecule yielded an inhibition of aggregation in experiment [5] of 57.7%. Besides, in experiment [6], the glutamate uptake change came to 9.95%. In experiment [7], this molecule had an inclusion score of 2. In experiment [8], this molecule displayed an aggregation suppression score of 1.04. The red/green cell ratio (normalised) in experiment [12] was 1.16 (inactive). Besides, the normalised cell number in experiment [12] (setting [20]) came to 0.96; in [12] (setting [21]), 1.12. The luciferase signal in experiment [18] was 40 AU (inactive).
Turning to `COC(=O)[C@H]1[C@H]2C[C@H]3c4[nH]c5ccccc5c4CCN3C[C@H]2CC[C@@H]1O`, the values for the inhibition in [1], in [10] and in [11] were -11.7%, 0% (inactive) and -0.247% (inactive), respectively. In [2], this molecule yielded a score of 2.01. The rescue above control in experiment [3] turned out to be 16.2. Moreover, the cytochrome c release ratio in experiment [4] came to 1.18. The same molecule yielded an inhibition of aggregation in experiment [5] of 75.9%. The glutamate uptake change in experiment [6] was found to be 41.8%. In [7], this molecule displayed an inclusion score of 2. This molecule registered an aggregation suppression score in [8] of 1.4. The period change in [9] was 0.015 h (inactive). In addition, the survival in [19] was 5.58 (inactive). The parasite load remaining in [16] is 79.9% (inactive) and 65.8% (inactive). The viability in [16] was 101% and 78.6%. Also, in [12], the red/green cell ratio (normalised) was 1.04 (inactive). Moreover, the figures for the normalised cell number in experiment [12] (setting [20]) and in experiment [12] (setting [21]) were 0.93 and 0.97, respectively. Besides, the fold change in [13] (setting [22]) was 0.977 (inactive) and 0.857 (inactive); in experiment [13] (setting [23]), 0.889 and 1.48. Also, the cell count in experiment [13] (setting [24]) is 10000 and 9150; in experiment [13] (setting [25]), 10300 and 10700. Also, the result in experiment [14] was inactive. In addition, in experiment [15], the z-score is 0.115 (inactive).
On to `NCCCCN=C(N)N`, for which the period change in [9] is 0.06 h (inactive). In addition, in experiment [16], the parasite load remaining is 166% (inactive). Moreover, in [16], the viability was determined as 87.2%. Besides, the inhibition in [10] was 1% (inactive); in experiment [11], -2.27% (inactive). Besides, the red/green cell ratio (normalised) in experiment [12] is 0.84 (inactive). In addition, the normalised cell number in experiment [12] (setting [20]) turned out to be 1.01; in experiment [12] (setting [21]), 0.85. In addition, the fold change was 1.06 (inactive) in [13] (setting [22]) and 2.32 in [13] (setting [23]). For the same molecule, the cell count in [13] (setting [24]) was 10300; in experiment [13] (setting [25]), 9670. The molecule was classed as inactive in experiment [14]. Further, in experiment [18], the luciferase signal was 64 AU (inactive). Further, in [15], the z-score is 0.245 (inactive).
